Our source for the INHIBITION values is ChEMBL document CHEMBL4513216, “Probing the Open Global Health Chemical Diversity Library for Multistage-Active Starting Points for Next-Generation Antimalarials” (ACS Infect Dis, 2020).

SMILES strings stand for the structures. The whole screen tested about 69,000 compounds, of which about 8,600 (12%) showed an effect of 50% or more. The entries come from a sample that favours strong results as a whole.

The assay has as its system Plasmodium berghei. Description: Screen against P. berghei liver stage (PbLuc), transformed with Luciferase, at 10uM. Format: functional, HepG2. The conditions noted are these: tested at 10 uM.
Take `CCc1ccc(S(=O)(=O)Nc2ccn(CC(=O)OC)n2)cc1`: the INHIBITION worked out at -74%.
With `Cn1cc(N2CC3(COCCN(Cc4ccsc4)C3)OCC2=O)cn1` (stereo not drawn), the INHIBITION is given as 18.2%.
Turning to `Cc1cc(C(=O)N(C)Cc2ccccc2OCC(C)C)cc(=O)[nH]1`, the INHIBITION is 58.1%.
As for `CN1CCC(N(CCc2ccccc2)C(=O)c2ccoc2)CC1`, the INHIBITION is recorded as 32.8%.
Then `Cc1ccc(CN2CCN(c3ncccc3C(N)=O)CC2CCO)cc1` (stereo not drawn), with 36.5%; and `CCOc1cccc(C(C(=O)O)N(C)Cc2cc(C)no2)c1` (stereo not drawn), with -24.6%.
Then `CCn1cnnc1C1CCN(C(=O)c2ccc(Cl)cc2OC)CC1`, with 25.1%; and `Cc1cc(C(=O)N2CCN(Cc3ccco3)C(CCO)C2)cc(=O)[nH]1` (stereo not drawn), with 52.1%; and `Cc1nc(C(=O)N2CCCCC2)nn1-c1ccccc1Cl`, with 4.52%.
Then `O=C(NCc1cccnc1)[C@@H]1C[C@H]2[C@H](CCN2c2ncc(F)cn2)O1`, with 21.8%; and `O=C(NCc1ccccc1F)Nc1ccn(CCN2CCOCC2)n1`, with 50.1%.
Consider `NC(=O)C1(Cc2ccc(-c3ccccc3)cc2)CCNC1` (stereo not drawn), for which the INHIBITION is 52.7%.
Then `CC(=O)N(C)CC(=O)NCC1CCN(c2cc(Cl)ccc2C)C1` (stereo not drawn), with -23.7%; and `Cc1cc(C)nc(CCNc2nccc(CCC(F)(F)F)n2)n1`, with 38.2%.
Then `CCCc1n[nH]c(C2CN(C(=O)CCc3cscn3)CCO2)n1` (stereo not drawn), with 25.3%.
In the case of `Cc1nccn1-c1cccc(C2CCCN2S(=O)(=O)N(C)C)n1` (stereo not drawn) it was 53%.
For `CCOCC(=O)N1CCc2nc(C)nc(NC(C)C)c2CC1`, the INHIBITION was 32.1%.
`COc1cc(CNCCc2cc(F)cc3c2OCOC3)cc(OC)c1`: the INHIBITION was 26.6%.
Consider `COc1ccc(S(=O)(=O)N[C@H]2CN(C(C)=O)C[C@@H]2C2CC2)cc1C`, for which the INHIBITION is listed as 9.63%.
For the compound `O=C1OCCN1CCNC(=O)C1(N2CCCCC2)Cc2ccccc2C1`, the INHIBITION was 6.54%.
Take `CC(CN1CCC2(CC1)N=C(c1cccnc1)NC2=O)c1ccccc1` (stereo not drawn): the INHIBITION is reported as 70.1%.
`COc1ccc(OCCNC(=O)N2CCS(=O)(=O)CC2)cc1`: the INHIBITION stood at -16.35%.
On to `O=C(O)c1c(-c2ccncc2)ncc2c1CCN(Cc1ccco1)C2`, for which the INHIBITION was 26.5%.
`CCN(CCNC(=O)c1ccccc1OCCOC)C1CC1`: the INHIBITION is recorded as 58.8%.
In the case of `CC(C)c1nccc(CN2CCC(c3nc4ccccc4n3C)CC2)n1` it was 52.6%; in that of `CC(C)Oc1ncc(C(=O)N2CCCC(C(=O)O)C2)cc1Cl` (stereo not drawn), 23.3%.
In the case of `C=C(C)CN1CCC(NC(=O)c2scnc2C)CC1` it was -6.44%; in that of `CC(=O)Nc1cccc(CN2CCCC2C(=O)Nc2nccs2)c1` (stereo not drawn), 34.6%.
Then `CN(CC1(C)COC1)C(=O)c1cc(-c2ccn(C)n2)nc2ccccc12`, with 18.2545%.
Turning to `CSCc1cccc(S(=O)(=O)N2CCCC2)c1`, the INHIBITION was determined as 33.3%.
Take `CC(C)C(=O)NCC(=O)N1CCC2(CC1)c1ccccc1[C@@H](N)[C@@H]2O`: the INHIBITION turned out to be -26.1%.
For the compound `CCN(CC)C(=O)CSc1ncc[nH]1`, the INHIBITION turned out to be 44.2%.
Regarding `O=C(Cc1noc(C(=O)NCCO)n1)Nc1cccc(C(F)(F)F)c1`, the INHIBITION was 25.2%.
Turning to `O=C([C@H]1C[C@H]2OCC[C@H]2N(C(=O)c2ccnnc2)C1)N1CCCCO1`, the INHIBITION turned out to be 19.5%.
Consider `COCCSCC(=O)NCc1ccc(N(C)C)nc1`, for which the INHIBITION worked out at 43.5%.
Regarding `Cc1ccc(-c2nc(CN3CC(n4nc(C)cc4C)C3)no2)cc1`, the INHIBITION is given as 1.86%.
In the case of `NCCn1cc(C(=O)NCc2ccccc2Cn2cccn2)nn1`, the INHIBITION was 29.4%.
With `CCN1C(=O)C2(CCOCC2)c2cc(NC(=O)c3cnccn3)ccc21`, the INHIBITION was -28.8%.
Turning to `COCc1cn(CC2CCN(Cc3cc(C)[nH]n3)CC2)nn1`, the INHIBITION is 26.7%.
In the case of `COCc1nc(C(=O)N2CCCC2c2cccc(C)c2)cs1` (stereo not drawn) it was -23.8%; in that of `O=C(NCC1CCN(c2ncccn2)CC1)c1cnccn1`, 71.8%.
Regarding `Cc1cc2n(n1)CC(CNC1CCN(Cc3ccncc3)CC1)CN2` (stereo not drawn), the INHIBITION was found to be 16.1%.
For `CCn1c(SCC(=O)N2CCCC2)nc2cc(C)[nH]c2c1=O`, the INHIBITION is reported as 40%.
In the case of `O=S(=O)(NC1CCCOC1)c1ccc(C(F)(F)F)nc1` (stereo not drawn), the INHIBITION was found to be 30%.
As to `Cn1nc(C(=O)NCc2cccnc2)c2c1CCS(=O)(=O)C2`, the INHIBITION is listed as 73.9%.
As to `CCN1CCC2(CC1)CC(CC(=O)N(C)C)c1ccc(F)cc12` (stereo not drawn), the INHIBITION is 53%.
Regarding `CN(CCO)C[C@@H]1CN(C2CCN(c3ccccc3Cl)CC2)C[C@@H]1CO`, the INHIBITION is 55.2%.
As to `O=C(Oc1ccccc1)N1CCC(CNS(=O)(=O)c2cccnc2)CC1`, the INHIBITION turned out to be 18.2%.
Consider `O=C(c1cccnc1)N1CCC2(CC1)CCN(Cc1ccccn1)C2=O`, for which the INHIBITION was -20.1%.
For `CCn1nc(C)c(S(=O)(=O)Nc2cccc(C(=O)O)c2C)c1C`, the INHIBITION worked out at 62.4%.
Turning to `Fc1ccc(OC2CCN(CCn3cncn3)CC2)cc1`, the INHIBITION was found to be -5.69%.
In the case of `Cc1cc(-c2cnc(N3CCNC(=O)C3)nc2-c2ccc(C)o2)on1`, the INHIBITION came out at 35.8%.
As to `CSc1ccc(CCNC(=O)Cc2c(C)n[nH]c2C)cc1`, the INHIBITION stood at 40.3%.
